Measured values: PubChem BioAssay (NCI)
Compounds without any hit were thinned out: in the full panel of roughly 83,000, 20% have a hit.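 Single-concentration screen, 48 h exposure, 96-well plates. Endpoint: percent growth. Below 10 = active.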 Values without a mark were called inactive. Calls of active or inactive are those of the source.

How the values were obtained:
Experiment in all cases: NCI-60 one-dose screen, 48 h (100 = growth as untreated, 0 = no growth, -100 = all killed)
Conditions in all cases: 10 µM unless noted
[1] = test system: T-47D breast
[2] = test system: BT-549 breast
[3] = test system: MDA-MB-435 melanoma
[4] = test system: SW-620 colon
[5] = test system: MCF7 breast
[6] = test system: HCT-116 colon
[7] = test system: HCC-2998 colon
[8] = test system: KM12 colon

| SMILES | growth [1] | growth [2] | growth [3] | growth [4] | growth [5] | growth [6] | growth [7] | growth [8] |
| --- | --- | --- | --- | --- | --- | --- | --- | --- |
| O=C1/C(=C/c2ccc(Cl)cc2Cl)CN(S(=O)(=O)c2ccccc2)C/C1=C\c1ccc(Cl)cc1Cl | 23.7% | -72.8% (active) | 3.98% (active) | -15.2% (active) | 13.9% | -84% (active) | -15.3% (active) | -57.2% (active) |
| C=CC[N+]1(CCO)CCN=C1CCCCCCCCCCCCC (stereo unspecified) | -39.2% (active) | -10.2% (active) | -78.1% (active) | -72.3% (active) | -72.3% (active) | -95.1% (active) | -91.1% (active) | -83.2% (active) |
| Nc1nc(-c2ccc(F)cc2)cc(-c2cnn(-c3ccccc3)n2)n1 | 87.1% | 119% | 106% | 99.3% | 79.9% | 106% | 111% | 100% |
| CCN(CC)c1ccc(CNc2cc(C)nc3ccc(OC)cc23)cc1 | 80% | 79.6% | -16.5% (active) | -74.6% (active) | 76.7% | 54.8% | -92.6% (active) | 28.4% |
| CSc1ccc(N=C=C(c2ccccc2)c2ccccc2)cc1 | 81.9% | 88.9% | 97.4% | 86% | 78.5% | 89.3% | 100% | 102% |
| CCCCCCCCCCCCNC(=O)[C@H]1CSC(c2ccc(OC)c(F)c2)N1 (stereo partly specified) | -68.9% (active) | -84.3% (active) | -92% (active) | -70.4% (active) | -68.1% (active) | -88.7% (active) | -83.6% (active) | -84.6% (active) |
| CCN(CC)Cc1cc(Nc2c3ccc(Cl)cc3nc3c(C)cccc23)ccc1O | -70.5% (active) | -54.3% (active) | -89.6% (active) | -14% (active) | -61.6% (active) | -73.2% (active) | -95% (active) | -45.4% (active) |
| COc1cc(-c2c3c(nc4c2c(C)nn4-c2ccccc2)-c2ccccc2C(=O)C3=O)cc(OC)c1OC | 72.4% | 68.4% | -0.815% (active) | 86.2% | 57.7% | 51.5% | 71.1% | 80.8% |
| COCCOC(=O)C1=C(C)NC(=S)NC1c1ccc2c(c1)OCO2 (stereo unspecified) | 94.8% | 109% | 104% | 106% | 89.6% | 103% | 109% | 100% |
| COc1nc2c(cc1S(=O)(=O)c1ccccc1)CCc1c-2cnn1Cc1ccccc1 | 16.3% | 62.8% | 58.9% | 74.1% | 15.4% | 32.5% | 60.5% | 27.7% |
| C=C1CC2(OC1=O)C(=O)Nc1ccccc12 (stereo unspecified) | 37.3% | 75.3% | 49.7% | 4% (active) | 16.4% | 31.4% | 90.1% | 97.3% |
| CC/C=C\C[C@H](O)C/C=C1/C(=O)C=C[C@@H]1C/C=C\CCCC(=O)NC(C)C | 11.4% | 0.828% (active) | 5.43% (active) | 11.7% | 14.4% | -54.3% (active) | -55.5% (active) | -43.5% (active) |
| O=C1O[C@H]([C@H](O)CO)C(O)=C1O | 114% | 93.1% | 106% | 87.3% | 103% | 98.2% | 98.3% | 103% |
| COc1cc(OC)c(/C=C/S(=O)(=O)Cc2ccc(OC)c(N)n2)c(OC)c1 | 44.8% | 8.17% (active) | 2.24% (active) | 25.5% | 12.9% | 2.03% (active) | 18.8% | 12.9% |
| CSc1nc(NCCO)c(C#N)c(-c2cccc(N)c2)n1 | 87.8% | 98% | 105% | 103% | 94.7% | 98.9% | 109% | 99.4% |
| COc1ccc(/C=C2\CN(C(=O)CCN3CCC(=NO)CC3)C/C(=C\c3ccc(OC)cc3)C2=O)cc1 | 23.3% | 15.2% | -61.4% (active) | -39.3% (active) | -0.32% (active) | -31.8% (active) | -89.5% (active) | -59.6% (active) |

| SMILES | growth [1] | growth [2] | growth [3] | growth [4] | growth [5] | growth [6] | growth [7] | growth [8] |
| --- | --- | --- | --- | --- | --- | --- | --- | --- |
| Cc1cc(Nc2nc(N3CCN(C)CC3)nc3ccccc23)n[nH]1 | 71.2% | 76.2% | 52.2% | 69.2% | 46.2% | 50.3% | 87.6% | 19% |
| O=C1CC(c2nc3ccccc3s2)CN1C1CCCCC1 (stereo unspecified) | 88.2% | 97.1% | 107% | 107% | 89.1% | 108% | 95.2% | 98% |
| C/C(=C(/c1ccc(O)cc1)c1ccc(OCCN(C)C)cc1)c1ccccc1 | 42.6% | 92.4% | 77.2% | 101% | 32.6% | 68.4% | 97.8% | 81.1% |
| COc1ccc(-c2cc(=O)[nH]c3c(OC)c4ccccc4c(OC)c23)cc1 | 31.6% | 26% | -28.9% (active) | 19.6% | 13.4% | 12.1% | 0.772% (active) | 2.11% (active) |
| CC[n+]1ccc2c(c1)C(=O)c1nccc3c1c-2nc1ccccc13 | 8.59% (active) | -82.7% (active) | 4.27% (active) | 5.32% (active) | -6.21% (active) | -27.8% (active) | -21% (active) | 8.87% (active) |
| CN1CCN(Cc2ccc(NC(=O)c3[nH]ncc3Nc3ncnc4sccc34)cc2)CC1 | 27.7% | -5.78% (active) | 25.8% | 6.8% (active) | 9.47% (active) | 6.91% (active) | -1.02% (active) | 5.21% (active) |
| COc1cc(NC(N)=NCC(C)(C)COc2ccc(C(F)(F)F)cc2)cnc1C#N | 30.3% | 75.4% | 61.1% | 69.9% | 32.5% | 37.7% | 18.9% | 57.6% |
| Clc1ccc(-c2nnc(COc3ccccc3Cl)o2)cc1 | 69.9% | 89.4% | 58.4% | 91.1% | 78.7% | 51.7% | 86.8% | 82.4% |
| COc1cccc(-c2cn3c(ccc4ccccc43)n2)c1 | 46.1% | 37.8% | -25.6% (active) | 26.2% | 17.4% | 40.6% | 68.8% | 34.6% |
| COC(=O)[C@@H]1CC[C@]2(C)[C@H](CC[C@@H]3O[C@@]32C)[C@@]1(C)CC(=O)c1ccoc1 | 105% | 105% | 104% | 88.3% | 93% | 98.4% | 93.1% | 108% |
| Nc1ccc2c(c1)C(=O)NC2=O | 93.5% | 117% | 92.2% | 94.8% | 96.5% | 97.8% | 95.2% | 98.8% |
| COc1ccc(N(Cc2cc(OC)c(OC)c(OC)c2)C2OC(=O)c3ccccc32)cc1 (stereo unspecified) | 45.8% | 66.1% | -55% (active) | 20.3% | 16.4% | 23% | 43.9% | 27.7% |
| COc1ccc(-c2c(C)noc2-c2ccc(O)cc2O)cc1 | 86.9% | 112% | 87.1% | 69.5% | 67.6% | 77.9% | 111% | 64.4% |
| O=C(NCc1cccc(C(F)(F)F)c1)[C@H](CCC(=O)N1CCN(C2CCCCC2)CC1)N1C(=O)[C@@H](N2C(=O)OC[C@@H]2c2ccccc2)[C@H]1/C(Cl)=C/c1ccccc1 | 61.3% | 60.1% | 52.1% | 74.9% | 29.6% | 34.3% | 31.9% | 34.5% |
| CCC(=O)Oc1ccc(/C(=C(\C)c2ccccc2)c2ccc(OCCN(CC)CC)cc2)cc1 | 43.8% | 86.3% | 76.1% | 79.4% | 37.9% | 62.1% | 103% | 80.3% |
| Cc1ccc2cnc(N)c(C#Cc3cncc(C(=O)Nc4ccc(CN5CCN(C)CC5)c(C(F)(F)F)c4)c3)c2c1 | -65.2% (active) | -75.1% (active) | -96.6% (active) | -86.1% (active) | -85.8% (active) | -36.1% (active) | -82.9% (active) | -82.6% (active) |
